Most compounds without a hit are left out; they make up all but 19% or so of the library.
TGFb SMAD3 inh – inhibitors of TGF-b signaling | HepG2 CAGA-GFP TGF-b/SMAD3 reporter, GFP fluorescence, 18 h; TGF-beta stimulated, 500 pg/mL final | Potency, µM (series often up to 46.1 µM), usual class: inhibitors | 410,000 tested, 1.2% active | AID 588855; also: nearly all actives have a fitted effect of over 65% in size
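HEPG2 CAGA-GFP, 1000 cells/well; 2 h settle, 37 C; cpd via pin tool; TGF-b 500 pg/mL final; 18 h, 37 C; GFP imaging ex488/em500-530; %Activity normalised to -TGF-b and +DMSO controls; CRC fit, curve class.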
TDP1 cell noCPT – qHTS for Inhibitors of human tyrosyl-DNA phosphodiesterase 1 (TDP1): qHTS in cells in absence of CPT; DT40 Tdp1-/- hTDP1 cells, no CPT, ATP luminescence, 48 h; Potency, µM (doses to about 46.2 µM), usual class: inhibitors; 420,000 tested, 15% active; also: nearly all actives have a fitted effect of over 55% in size
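Readout: luminescence from CellTiter-Glo after 30 min in the dark at RT. Cells: DT40 Tdp1-/- with stable hTDP1, 400/well. Exposure: compounds alone, ≥48 hr, 37 °C.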
HepG2 tox – HepG2 cytotoxicity, counter-screen for TGF-b inhibitors | HepG2 CAGA-GFP viability, ATP luminescence, 18 h | 410,000 tested, 0.76% active | Potency, µM (series often up to 46.1 µM), actives largely listed as cytotoxic
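HepG2 CAGA-GFP cells (1000/well, DMEM with 1% FBS) received compound, then TGF-beta at 500 pg/mL final, and were incubated 18 hours at 37 degrees C. Viability was read by CellTiter-Glo luminescence. Media-only wells were set as complete cell-killing and DMSO as no toxicity.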
IL1B secr inh – blocks inflammasome-driven IL-1 beta release; 360,000 tested, 4.7% active; activity change, % at 57.5 µM; AID 743279; THP-1 LPS/ATP IL-1B secretion, AlphaLISA, 16 h; stronger effect = lower value; in the data active = activity change below about -50%; inconclusive = mostly about -30% to -49%
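Secreted IL-1B measured by AlphaLISA bead assay after 16 h compound exposure of THP-1 cells; compounds (final up to 57.5 uM) added 1 h before LPS (250 ng/mL) and ATP (1.25 mM) stimulation; lower signal means less secretion.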
DT40 TDP1 CPT – growth inhibition of DT40 Tdp1-/-;hTDP1 cells with camptothecin (screen for TDP1 inhibitors). Potency, µM (titrated, usually from 46.2 µM), hits mostly inhibitors. 420,000 tested, 12% active. chicken DT40 Tdp1-/-;hTDP1 cells + 20 nM CPT, ATP luminescence, 48 h. AID 686979; also: nearly all actives have a fitted effect of over 55% in size
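Chicken DT40 Tdp1-/- cells complemented with human TDP1, 400 cells/well, exposed to compounds plus 20 nM camptothecin for at least 48 h at 37 C; viability read as ATP content by CellTiter-Glo luminescence.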
TDP1 block – blocks human tyrosyl-DNA phosphodiesterase 1; Q9NUW8; recombinant TDP1, AlphaScreen DNA substrate cleavage; Potency, µM (series often up to 130 µM), hits mostly inhibitors; 350,000 tested, 0.28% active; AID 485290; also: nearly all actives have a fitted effect of over 40% in size
Target sequence (Q9NUW8 whole entry, looked up): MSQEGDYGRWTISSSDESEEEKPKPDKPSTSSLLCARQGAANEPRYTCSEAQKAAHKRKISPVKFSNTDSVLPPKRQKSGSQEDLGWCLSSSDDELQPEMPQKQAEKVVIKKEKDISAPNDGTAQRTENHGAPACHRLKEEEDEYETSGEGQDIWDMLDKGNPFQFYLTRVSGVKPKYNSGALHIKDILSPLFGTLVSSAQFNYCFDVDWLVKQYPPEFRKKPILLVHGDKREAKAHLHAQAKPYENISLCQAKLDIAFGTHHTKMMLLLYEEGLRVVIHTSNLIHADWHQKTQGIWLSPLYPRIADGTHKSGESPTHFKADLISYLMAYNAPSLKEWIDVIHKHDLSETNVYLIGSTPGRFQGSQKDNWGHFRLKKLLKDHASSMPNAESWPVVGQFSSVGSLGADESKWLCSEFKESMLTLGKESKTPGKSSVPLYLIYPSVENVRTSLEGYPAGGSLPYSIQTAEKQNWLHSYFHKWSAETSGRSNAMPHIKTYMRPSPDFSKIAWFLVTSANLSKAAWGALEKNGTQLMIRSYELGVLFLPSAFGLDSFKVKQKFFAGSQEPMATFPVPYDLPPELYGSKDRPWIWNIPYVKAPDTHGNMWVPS
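Signal: AlphaScreen proximity between streptavidin donor and anti-FITC acceptor beads on intact substrate. Reaction: Tdp1 1 nM, substrate 15 nM final, 5 min RT after 15 min compound preincubation.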
Hits are given with their value; – = inactive; ? = inconclusive; · = no result shown. Unless noted, calls follow the shape of the dose curve; as a rule, active = well fitted curve in the direction sought with a large enough effect; inconclusive = small, poorly fitted or top-dose-only effect, or another doubt; inactive = no such curve, though single readings can be large; an effect the other way counts as inactive or inconclusive.

SMILES	TGFb SMAD3 inh	TDP1 cell noCPT	HepG2 tox	IL1B secr inh	DT40 TDP1 CPT	TDP1 block
COCCN(C(=O)Cc1cccs1)C(C(=O)NCc1ccc(OC)cc1)c1ccc(OC)cc1 (stereo unspecified)	–	?	–	–	?	–
CC(=O)/C(N=Nc1cccc(C(F)(F)F)c1)=C(\C)O	–	–	–	–	–	–
CCOC(=O)C1(CCOc2ccccc2)CCN(Cc2ccc(F)c(OC)c2)CC1	?	6.51µM	–	-88.5	?	·
CCOC(=O)c1cc(-c2ccc(OC)cc2)n(CCC(=O)NCCc2ccccc2)c1C	?	18µM	–	·	21µM	–
Cc1ccccc1C[n+]1cccc2ccccc21	–	15µM	–	–	?	–
C=CCn1c(SCc2ccc(C#N)cc2)nnc1-c1cccc(OC)c1	–	?	–	–	?	–
O=C(c1nn2c(C(F)(F)F)cc(-c3ccco3)nc2c1Br)N1CCCc2ccccc21	–	12µM	–	–	16µM	–
Cc1occc1-c1nc(-c2ccccn2)no1	–	?	–	–	–	–
COc1cccc(CNC(=O)N2CCN(c3ccccc3)CC2)c1	–	?	–	–	–	–
CSc1cccc(NC(=O)c2cccc(N3CCCS3(=O)=O)c2)c1	?	18µM	–	·	?	–
CCC1C/C(=C\c2cc(OC)c(OC)cc2OC)C(=O)/C(=C/c2cc(OC)c(OC)cc2OC)C1 (stereo unspecified)	?	13µM	8.9µM	-70	?	·
Cc1ccccc1OCCn1c(=N)n(C(C)C)c2ccccc21	?	6.51µM	–	·	8.2µM	·
Cc1ccccc1C(=O)OCc1nnc(-c2ccc(Cl)cc2)o1	–	–	–	–	–	–
O=S(=O)(c1cccs1)N1CCN(CC(O)COc2cc(Cl)ccc2Cl)CC1 (stereo unspecified)	?	23µM	–	–	?	–
O=C(CC1N=C2c3ccccc3N=C(SCc3cccc(Cl)c3)N2C1=O)NCCc1ccccc1 (stereo unspecified)	?	?	–	·	?	–
CCc1ccc(NC(=O)CSC2=Nc3ccccc3C3=NC(CCC(=O)NCc4ccccc4)C(=O)N23)cc1 (stereo unspecified)	–	23µM	–	·	?	–
O=C(c1ccc(OC2CCN(Cc3ccc(C(F)(F)F)cc3)CC2)cc1)N1CCCCC1	–	20.6µM	–	–	?	–
O=C(NCCSCc1ccccc1)C1CCN(S(=O)(=O)Cc2ccccc2)CC1	?	–	–	·	–	–
COc1ccc(-c2cc(OC(=O)c3ccccc3C)c3c(C)oc(C)c3c(=O)c2)cc1	–	16µM	–	·	?	–
Cc1nnc2c(N3CCN(CCO)CC3)nc3ccccc3n12	–	–	–	–	–	·
CCc1ccc(S(=O)(=O)c2cn(CC(=O)Nc3cccc(C)c3)c3ccc(Cl)cc3c2=O)cc1	–	–	–	·	–	–
COc1ccc(CCn2c(=S)[nH]c3cc(C(=O)N4CCOCC4)ccc3c2=O)cc1OC	–	18.4µM	–	–	?	–
Cc1ccc(NC(=O)CN2C(=O)S/C(=C\c3ccc(-c4cccc(C(=O)O)c4C)o3)C2=O)cc1C	–	–	–	–	–	79µM
COc1ccc([C@H]2CC(=O)C=C(c3c(C)cc(C)cc3C)C2)cc1	–	?	–	–	?	–
CC(C)(C)NC(=O)CSc1nc2ccc(NC(=O)CSc3nnnn3Cc3ccccc3)cc2s1	?	10.3µM	–	–	8.2µM	–
SMILES	TGFb SMAD3 inh	TDP1 cell noCPT	HepG2 tox	IL1B secr inh	DT40 TDP1 CPT	TDP1 block
CC(=O)Nc1ccc(NC(=O)CC23CC4CC(CC(C4)C2)C3)cc1	–	–	–	–	–	·
CC[C@]12c3[nH]c4ccc(Cl)cc4c3CCN1C(=O)[C@@H](CC(=O)NCCC1=CCCCC1)C[C@@H]2C(=O)N1CCN(C(=O)C2CC2)CC1	–	26µM	–	–	?	–
CN1CCN(C(=O)/C(=C/c2cn(S(=O)(=O)N(C)C)c3ccccc23)NC(=O)c2ccccc2F)CC1	–	?	–	–	–	–
O=[N+]([O-])c1ccc(C=NN2CCCCCC2)cc1	–	18.4µM	–	?	?	·
O=C(COc1coc(CN2CCN(c3ccccc3)CC2)cc1=O)Nc1cccc(F)c1	–	–	–	–	–	–
CCOc1ccc(CNC(=O)CCCn2c(=O)c3cccn3c3ccc(F)cc32)cc1	–	11.6µM	–	·	?	–
c1ccc(COc2cccc(CN3CCc4ccccc4C3)c2)cc1	–	–	–	–	–	–
Cc1cc(C)n2ncc(-c3cccc(Br)c3)c2n1	–	–	–	–	–	·
O=C(Nc1ccc(F)cc1)N(CCCN1CCOCC1)Cc1cc2cc3c(cc2[nH]c1=O)OCO3	–	?	–	–	?	–
O=[N+]([O-])c1cc(Cl)ccc1Sc1cccc2cccnc12	–	–	–	–	–	–
CC(C)CC#Cc1ccc2c(c1)O[C@H](CN(C)C(=O)Cc1ccncc1)[C@H](C)CN([C@H](C)CO)S2(=O)=O	?	25.9µM	–	–	?	·
COc1ccccc1CCNC(=O)C1CCC(=O)N(Cc2ccccc2OC)C1 (stereo unspecified)	–	–	–	–	–	–
Cc1c(CCOC(=O)c2ccc(N3CCOCC3)c([N+](=O)[O-])c2)sc[n+]1CC#N	?	2.6µM	–	-102	4.6µM	–
CCN(CC)S(=O)(=O)c1cc(NC(=O)Cc2n[nH]c(=O)c3ccccc23)ccc1C	–	13µM	–	–	?	–
O=C(c1ccc(OC2CCN(Cc3ccccc3C(F)(F)F)CC2)cc1)N1CCCCC1	?	?	–	-84.7	?	–
C=C1C(=O)[C@]23C[C@H]1CCC2[C@@]1(C)C(C[C@@H]3O)[C@](C)(C(=O)OC)CC[C@@H]1O (stereo partly specified)	0.79µM	0.52µM	5µM	-111	1µM	·
COC(=O)Cc1c(C)c2ccc(OCC(=O)N3CCC(C)CC3)c(C)c2oc1=O	–	14.6µM	–	–	13µM	–
CCSc1ccccc1C(=O)Nc1cc(OC)c(OC)c(OC)c1	–	?	–	–	–	–
O=C(CSc1nc2ccccc2c(=O)n1-c1ccc(F)c(Cl)c1)Nc1cccc(S(=O)(=O)N2CCOCC2)c1	–	?	–	–	16µM	–
O=C(COC(=O)c1ccccc1SCC(=O)N1CCCC1)Nc1ccccc1	–	–	–	–	?	–
Cc1nc2nc(SCC(=O)N(C)Cc3ccccc3)nn2c(C)c1Cc1ccccc1Cl	?	?	–	·	?	–
Cc1ccc(C2CC2c2n[nH]c(=S)n2-c2cccc(C)c2)cc1 (stereo unspecified)	?	16µM	–	–	?	–
CCOc1ccc(NC(=S)N(CCc2c(C)[nH]c3ccccc23)Cc2ccco2)cc1	?	?	–	?	13µM	–
Nc1c(C(=O)NC2CCCC2)c2nc3ccccc3nc2n1/N=C/c1cccnc1	–	18.4µM	–	–	16.4µM	·
